From PubChem BioAssay (NCATS)
Records with an inconclusive call do not appear. Active and inactive are the calls of the source. Calls come from the whole dose curve; as a rule, active = well fitted cell-killing curve with a large enough effect; inconclusive = small, poorly fitted or top-dose-only effect, or effect the other way; inactive = flat fitted curve, though single readings scatter.

Assays:
Assay in all cases: Primary qHTS to identify gynecologic anti-cancer compounds using libraries of approved drugs and bioactive compounds (AID 1345084); note: nearly all actives have a fitted effect of over 55% in size
[1] = tested on: C33A; details: Gynecologic cancer cell panel viability, ATPlite luminescence, 48 h; series mostly up to 57.5 µM
Outline: (§1)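 Luminescence from the ATPlite ATP-monitoring reagent indicates viable cell number; lower signal means cytotoxicity. Cells received compound 16 h after seeding and were exposed for 48 h across five concentrations.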

[2] = tested on: CAOV3; details: Gynecologic cancer cell panel viability, ATPlite luminescence, 48 h; series mostly up to 57.5 µM
Outline: as §1

[3] = tested on: CASKI; details: Gynecologic cancer cell panel viability, ATPlite luminescence, 48 h; series mostly up to 57.5 µM
Outline: as §1

[4] = tested on: Es-2; details: Gynecologic cancer cell panel viability, ATPlite luminescence, 48 h; series mostly up to 57.5 µM
Outline: as §1

[5] = tested on: HeLa; details: Gynecologic cancer cell panel viability, ATPlite luminescence, 48 h; series mostly up to 57.5 µM
Outline: as §1

[6] = tested on: Hek293T; details: Gynecologic cancer cell panel viability, ATPlite luminescence, 48 h, control line for the selectivity index; series mostly up to 57.5 µM
Outline: as §1

[7] = tested on: JEG-3; details: Gynecologic cancer cell panel viability, ATPlite luminescence, 48 h; series mostly up to 57.5 µM
Outline: as §1

[8] = tested on: OV90; details: Gynecologic cancer cell panel viability, ATPlite luminescence, 48 h; series mostly up to 57.5 µM
Outline: as §1

[9] = tested on: PA-1; details: Gynecologic cancer cell panel viability, ATPlite luminescence, 48 h; series mostly up to 57.5 µM
Outline: as §1

[10] = tested on: SKOV3; details: Gynecologic cancer cell panel viability, ATPlite luminescence, 48 h; series mostly up to 57.5 µM
Outline: as §1

[11] = tested on: Tov-21-G; details: Gynecologic cancer cell panel viability, ATPlite luminescence, 48 h; series mostly up to 57.5 µM
Outline: as §1

[12] = tested on: Tov112D; details: Gynecologic cancer cell panel viability, ATPlite luminescence, 48 h; series mostly up to 57.5 µM
Outline: as §1

Measured: Potency

CC(C)(O)[C@@H]1CC[C@]2(CO)[C@@H](O)CC[C@](C)(O)[C@H]2[C@@H]1O[C@@H]1O[C@H](CO)[C@@H](O)[C@H](O)[C@H]1O
inactive: all assays above

Cc1cccc(NC(=O)CN2CCC(c3ccccn3)CC2)c1
inactive: all assays above

Cc1noc2c1-c1ccccc1C(c1ccc(Cl)cc1)=N[C@H]2CC(N)=O
inactive: all assays above

Cc1ccc(COC(=O)N2CC[C@@H](CNc3ncccn3)[C@@H](F)C2)cc1
not listed: [10]
inactive: all other assays above

CC1(C)CC=C(c2cnc3ccccc3c2)c2cc(C(=O)Nc3ccc(C(=O)O)cc3)ccc21
inactive: all assays above

CC(O)C/C=C/C=C/C(=O)OC1C=C2COC(=O)C2(O)C2(C)CCCC(C)(C)C12 (stereo not given)
inactive: all assays above

O=C(CC1CC(c2ccc(F)cc2F)=NO1)N1CCOCC1 (stereo not given)
inactive: all assays above

COc1cc(O)cc(C)c1C(=O)OC1C(CO)OC(n2ccc(=O)[nH]c2=O)C1OC(C)=O (stereo not given)
inactive: all assays above

C[C@]1(O)CC[C@@H]2C(C(=O)O)=CO[C@@H](O[C@@H]3O[C@H](CO)[C@@H](O)[C@H](O)[C@H]3O)[C@@H]21
not listed: [10]
inactive: all other assays above

CCC12CCCN3CCc4c(n(c5ccccc45)C(O)C1)C32 (stereo not given)
not listed: [10]
inactive: all other assays above

Oc1ccccc1-c1cc(-c2ccccc2F)[nH]n1
inactive: all assays above

COc1cnc(-n2cnc(C)n2)c2[nH]cc(C(=O)C(=O)N3CCN(C(=O)c4ccccc4)CC3)c12
inactive: all assays above

COc1ccccc1Oc1c(NS(=O)(=O)c2ccc(C)cn2)nc(-c2ccncc2)nc1OC
not listed: [10]
inactive: all other assays above

Cc1ncc([N+](=O)[O-])n1C[C@H](O)CN1CCOCC1
inactive: all assays above

C[C@@H](CC[C@@H]1[C@@]2(C)CCCC(C)(C)C2CC[C@@]1(C)O)CC(=O)O (stereo not given in full)
not listed: [10]
inactive: all other assays above
